TDP1 block: inhibitors of human tyrosyl-DNA phosphodiesterase TDP1. recombinant TDP1, AlphaScreen DNA substrate cleavage. 350,000 tested, 0.28% active. Q9NUW8. AID 485290. Potency, µM (top dose mostly 130 µM), without a hit: top-dose activity change, negative = inhibition, usual class: inhibitors; also: potency is read from the fitted curve at half-maximal effect; % is scaled to controls: 0 for no effect and ±100 for the full control effect; nearly all actives have a fitted effect of over 40% in size
Target sequence (Q9NUW8 whole entry, looked up): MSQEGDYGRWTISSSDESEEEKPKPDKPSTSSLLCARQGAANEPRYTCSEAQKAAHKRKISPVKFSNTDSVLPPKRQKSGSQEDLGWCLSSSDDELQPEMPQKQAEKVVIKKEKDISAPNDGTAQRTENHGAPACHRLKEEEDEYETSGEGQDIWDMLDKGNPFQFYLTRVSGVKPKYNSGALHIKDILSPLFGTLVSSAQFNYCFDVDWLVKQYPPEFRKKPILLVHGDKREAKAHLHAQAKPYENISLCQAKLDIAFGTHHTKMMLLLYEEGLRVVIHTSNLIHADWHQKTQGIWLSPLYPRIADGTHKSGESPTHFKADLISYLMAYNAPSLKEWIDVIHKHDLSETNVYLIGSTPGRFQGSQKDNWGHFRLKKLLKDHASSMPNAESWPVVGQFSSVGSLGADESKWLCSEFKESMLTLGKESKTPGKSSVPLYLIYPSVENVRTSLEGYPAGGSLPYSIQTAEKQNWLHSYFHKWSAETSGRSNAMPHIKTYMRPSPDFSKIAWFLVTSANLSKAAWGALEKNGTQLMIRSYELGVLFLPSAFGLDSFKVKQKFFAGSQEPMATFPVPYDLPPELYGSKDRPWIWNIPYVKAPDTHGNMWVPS
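Recombinant human Tdp1 (E. coli-expressed, 1 nM final) preincubated with compounds 15 min at room temperature, then 5'-biotin/3'-phosphotyrosine-FITC DNA substrate (15 nM final) added for 5 min. AlphaScreen beads (10 ug/ml final) added 10 min; cleavage lowers signal.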
TDP1 cell noCPT: qHTS for Inhibitors of human tyrosyl-DNA phosphodiesterase 1 (TDP1): qHTS in cells in absence of CPT | DT40 Tdp1-/- hTDP1 cells, no CPT, ATP luminescence, 48 h | Potency, µM (doses to about 46.2 µM), without a hit: at the top dose activity change, negative = growth inhibition, actives largely listed as inhibitors | 420,000 tested, 15% active; also: potency is read from the fitted curve at half-maximal effect; % is scaled to controls: 0 for no effect and ±100 for the full control effect; nearly all actives have a fitted effect of over 55% in size
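Seeded 400 DT40-hTDP1 cells/well (vehicle DMSO, no 20 nM CPT); pinned compounds; ≥48 hr at 37 °C; CellTiter-Glo luminescence as viability measure.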
HepG2 viability: kills HepG2 cells in TGF-b inhibitor counter-screen. Potency, µM (series often up to 46.1 µM), for inactives: at the highest dose activity change, negative = cytotoxicity, usual class: cytotoxic. AID 588856. HepG2 CAGA-GFP viability, ATP luminescence, 18 h. 410,000 tested, 0.76% active; also: potency is read from the fitted curve at half-maximal effect
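CellTiter-Glo luminescence gave cytotoxicity after 18 hours at 37 degrees C. The cells were HepG2 CAGA-GFP in 1% FBS DMEM, stimulated with 500 pg/mL TGF-beta after compound addition. %Activity was normalised to no-cell wells (complete cell-killing) and DMSO (no toxicity), and curves were fitted and classified.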
TGFb inhibitor: blocks TGF-b signaling; HepG2 CAGA-GFP TGF-b/SMAD3 reporter, GFP fluorescence, 18 h; TGF-beta stimulated, 500 pg/mL final; 410,000 tested, 1.2% active; Potency, µM (titrated, usually from 46.1 µM), inactives show at the top dose activity, negative = inhibition, usual class: inhibitors; AID 588855; also: potency is read from the fitted curve at half-maximal effect; % is scaled to controls: 0 for no effect and ±100 for the full control effect; nearly all actives have a fitted effect of over 65% in size
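Using HEPG2 CAGA-GFP reporter cells at 1000 cells/well, we pinned test compounds, stimulated with recombinant TGF-beta (500 pg/mL final) and measured total well GFP after 18 h.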
DT40 TDP1 CPT: DT40-hTDP1 cell growth loss with CPT; AID 686979; 420,000 tested, 12% active; chicken DT40 Tdp1-/-;hTDP1 cells + 20 nM CPT, ATP luminescence, 48 h; Potency, µM (series often up to 46.2 µM), inactives show at the top dose activity change, negative = growth inhibition, actives largely listed as inhibitors; also: potency is read from the fitted curve at half-maximal effect; % is scaled to controls: 0 for no effect and ±100 for the full control effect; nearly all actives have a fitted effect of over 55% in size
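Chicken DT40 Tdp1-/- cells complemented with human TDP1, 400 cells/well, exposed to compounds plus 20 nM camptothecin for at least 48 h at 37 C; viability read as ATP content by CellTiter-Glo luminescence.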
IL-1B inflam inh: inhibitors of inflammasome signaling (IL-1 beta secretion); THP-1 LPS/ATP IL-1B secretion, AlphaLISA, 16 h; hits give low values; activity change, % at 57.5 µM; 360,000 tested, 4.7% active; AID 743279; in the data active = activity change below about -50%; inconclusive = mostly about -30% to -49%; also: % is scaled to controls: 0 for no effect and ±100 for the full control effect
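THP-1 cells pretreated 1 hr with compounds (up to 57.5 uM final), then stimulated with LPS (250 ng/mL final) plus ATP (1.25 mM final); secreted IL-1B measured by AlphaLISA after 16 hr, decreased signal indicating inhibition.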
* marks the source's active call; other numbers are inactive results; i = inactive; ? = inconclusive; nt = not tested or not shown; [ ] = dose if it differs, or a comment. Hits are enriched below; roughly 18% of the tested compounds scored in any of these assays. Unless noted, calls follow the shape of the dose curve; as a rule, active = well fitted curve in the direction sought with a large enough effect; inconclusive = small, poorly fitted or top-dose-only effect, or another doubt; inactive = no such curve, though single readings can be large; an effect the other way counts as inactive or inconclusive.

SMILES	TDP1 block	TDP1 cell noCPT	HepG2 viability	TGFb inhibitor	DT40 TDP1 CPT	IL-1B inflam inh
O=S(=O)(NCc1ccccc1)c1ccc(S(=O)(=O)N(Cc2ccccn2)C2CCCC2)cc1	2%	18µM*	-36%	?	?	?
CCN(CC)C(=O)Cn1c(=O)n(CCCCCC(=O)NCc2ccc(C)cc2)c(=O)c2sccc21	4%	-25%	0%	14%	2%	nt
COc1cccc(-c2cc3c(c(OC)c2)OCCN(Cc2ccccc2O)C3)n1	nt	-16%	nt	nt	0%	nt
CCCc1ccc(OCc2ccccc2)c2c(=O)cc(C(=O)OCC)oc12	-1%	-2%	-10%	-5%	21%	3
O=C(Oc1ccc(NC2=C(Cl)C(=O)c3ccccc3C2=O)cc1)c1ccc([N+](=O)[O-])cc1	3%	7.3µM*	4%	-9%	8.2µM*	3
Cc1cccc(N2CCN(CC(=O)NCc3ccc(Cl)cc3)CC2)c1C	1%	4.1µM*	-19%	?	?	-64*
COC(=O)c1ccc(NC(=O)CN(CCc2ccccc2)S(=O)(=O)c2ccc(OC)cc2)cc1	-5%[12.3 µM]	21µM*	-9%	-41%	?	nt
Cc1[nH]c2ccccc2c1C(O)CN1CCN(c2cccc(C(F)(F)F)c2)CC1 (configuration not stated)	5%	18µM*	-100%	0%	23µM*	-103*
COC(=O)C1=C(C(=O)OC)[C@@H]2N(C)c3ccccc3[C@@]23C[C@@H](C(=O)OC)N(S(=O)(=O)c2ccc(C(F)(F)F)cc2)C3=N1	12%[12.3 µM]	nt	nt	nt	nt	nt
O=C1CN(N=Cc2ccco2)C(=O)N1	nt	-4%	16%	-4%	17%	-16
CC(=O)N1CCN(C(=O)c2cc(-c3cccc4ccccc34)nc3ccccc23)CC1	6%	16µM*	4%	8%	15µM*	-6
CC(C)N(Cc1ccccc1)C(=O)c1cc2ccc3cccnc3c2[nH]1	6%	18µM*	-38%	11µM*	16µM*	nt
Cc1cc(Br)ccc1NC(=O)CN(C)C(=O)c1ccc2ccccc2n1	0%	-4%	-16%	-14%	-8%	0
COc1ccc(Cl)c(Cn2cnc3c(cnn3C(C)(C)C)c2=O)c1	nt	nt	-16%	-23%	nt	nt
COc1ccc(CCn2c(-c3cc([N+](=O)[O-])cc([N+](=O)[O-])c3)nc3nc4ccccc4nc32)cc1OC	-3%	23µM*	-6%	-3%	?	10
CCC(C)NS(=O)(=O)c1ccc(NS(=O)(=O)c2ccc(F)cc2)cc1 (configuration not stated)	4%	-14%	-20%	-23%	0%	0
O=C(NC(=S)NC1C2CC3CC(C2)CC1C3)C12CC3CC(CC(C3)C1)C2 (configuration not stated)	5%	15µM*	5%	8%	?	-7
CCOC(=O)c1c(NC(=O)c2ccn(CC)n2)sc2c1CCCC2	-1%	23µM*	-41%	-46%	?	-20
CSc1ccc(CNCCCN(C)C)cc1	-3%	?	-32%	1%	?	-54*
O=C(C[C@@H]1CC[C@H](NS(=O)(=O)c2ccccc2F)[C@@H](CO)O1)NCCCN1CCOCC1	nt	3%	nt	nt	7%	0
COc1cc(/C=N/NC(=O)c2ccncc2)ccc1OCC(=O)Nc1ccc(C)c(C)c1	nt	?	-2%	8%	?	17
Nc1c(Cl)cc(C2=NCCn3nc4cc([N+](=O)[O-])ccc4c32)cc1Cl	9%	18µM*	-13%	29%	?	-15
Oc1[nH]c2ccccc2c1N=NC(=S)N1CCOCC1	8%	1.5µM*	3.2µM*	7.1µM*	1.6µM*	130
CC1(C)N=C(N)N=C(N)N1c1cccc(CC(=O)Nc2ccccc2)c1	nt	2.6µM*	-55%	-2%	9.2µM*	-11
COc1ccc(C(=O)/C=C/c2cn(CN3CCN(C)CC3)c3ccccc23)cc1	3%	?	-58%	?	-27%	-68*
SMILES	TDP1 block	TDP1 cell noCPT	HepG2 viability	TGFb inhibitor	DT40 TDP1 CPT	IL-1B inflam inh
COc1ccc(CNC(=O)Cc2csc3nc(-c4ccc(C)cc4)cn23)cc1	5%	-22%	-21%	-3%	-24%	nt
Clc1ccccc1C1Nc2cccc3cccc(c23)N1	nt	?	0%	?	?	2
CC(C)(C)[C@@H]1C=C(C(=O)N2CCN(Cc3ccccc3)CC2)O[C@H](OCc2ccc(CO)cc2)C1	5%	?	-7%	-7%	13µM*	-2
CC(C)(C)c1ccc(C(=O)N2CCCC(c3nc4c(nnn4Cc4cccc(F)c4)c(=O)[nH]3)C2)cc1 (configuration not stated)	4%	?	-103%	?	?	nt
CN1C[C@@H]2C(c3ccc(C(F)(F)F)cc3)C3(c4cccnc4)CC2(C3)[C@H]1c1ccccc1 (some centres not stated)	13%	18µM*	-21%	-24%	?	?
CCCn1c(=N)n(CC(=O)c2ccc([N+](=O)[O-])cc2)c2ccccc21	-2%	23µM*	4%	3%	?	-53*
CCOc1ccc2nc(-c3ccccc3)[nH]c2c1	5%	21µM*	-48%	-12%	9.2µM*	-3
CC(OC(=O)[C@@H]1CCCN1C(=O)c1cccs1)C(=O)Nc1cccc([N+](=O)[O-])c1 (some centres not stated)	2%	-18%	9%	1%	-20%	13
Cn1cc(C(=O)N/N=C/C(Br)=C/c2ccccc2)ccc1=O	6%	2.3µM*	-33%	?	3.3µM*	?
Cc1cc(=O)n2nc(N(C)CC(=O)NCc3cccc(Br)c3)sc2n1	-3%	-12%	4%	-8%	-26%	nt
C[C@H]1CN([C@@H](C)CO)C(=O)CCCn2nncc2CO[C@H]1CN(C)S(=O)(=O)c1ccc(Oc2ccccc2)cc1	nt	12µM*	-7%	15%	18µM*	20
COc1ccccc1Cc1c(C2CCCCC2)nc2c3ccccc3ccn12	nt	?	nt	nt	?	26
O=C(NCCc1ccc(Cl)cc1)C12CC3CC(CC(O)(C3)C1)C2	3%	11%	-20%	13%	13%	6
N/C(=N\S(=O)(=O)c1cc(C(F)(F)F)cc(C(F)(F)F)c1)c1ccncc1	6%	?	-29%	5%	-4%	16
O=C(NC(=S)N1CCCC1)c1ccccc1Cl	2%	20%	7%	-3%	0%	9
COc1ccc(-c2nc3c(C)cc(Br)cn3c2Cc2ccsc2)cc1OC	nt	?	-8%	-15%	?	-3
CC(C)c1onc(C(=O)Nc2cccnc2Cl)c1[N+](=O)[O-]	3%	?	6%	-1%	23µM*	4
O=C(CN1CCN(S(=O)(=O)c2ccc(F)cc2)CC1)Nc1ccc(F)cc1F	4%	?	-13%	-13%	-10%	3
